Assay outcomes: PubChem, National Center for Advancing Translational Sciences (NCATS)
Most compounds without a hit are left out; they make up all but 7% or so of the library.
JMJD2A Tudor inh: qHTS Assay for Inhibitors of JMJD2A-Tudor Domain; Lysine-specific demethylase 4A (Homo sapiens), O75164; AlphaScreen JMJD2A-Tudor / H3K4me3 peptide binding; Potency, µM (top dose mostly 114 µM), without a hit: top-dose activity change, negative = inhibition, most hits filed as inhibitors; hit rate 4.4% among 390,000; AID 504339, 2011; note: potency is the fitted concentration of half-maximal effect; % is set by controls: 0 for no effect and ±100 for the full control effect; nearly all actives have a fitted effect of over 50% in size
HP1b chromo inh: HTS for Inhibitors of HP1-beta Chromodomain Interactions with Methylated Histone Tails; Chromobox protein homolog 1 (Homo sapiens), P83916; AlphaScreen HP1-beta / biotin-H3K9me3 peptide binding; Potency, µM (highest dose often 114 µM), inactives show at the top dose activity change, negative = inhibition, hits mostly inhibitors; hit rate 0.56% among 390,000; AID 540317, 2011; note: potency is the fitted concentration of half-maximal effect; nearly all actives have a fitted effect of over 70% in size
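AlphaScreen: HP1-beta (50 nM) preformed 30 min with biotin-H3(1-18)K9me3 peptide (50 nM) in PBS pH 7.4, 0.01% Tween-20. Compound added for 30 min at RT, then streptavidin donor/nickel chelate acceptor beads (10 ug/mL) for 30 min.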
BAZ2B block: qHTS Assay for Inhibitors of BAZ2B; Bromodomain adjacent to zinc finger domain protein 2B (Homo sapiens), Q9UIF8; AlphaScreen BAZ2B-H3K14Ac peptide displacement; AID 504333, 2011; hit rate 4.4% among 360,000; Potency, µM (doses to about 114 µM), inactives show top-dose activity change, negative = inhibition, actives largely listed as inhibitors; note: potency is the fitted concentration of half-maximal effect; % is set by controls: 0 for no effect and ±100 for the full control effect; nearly all actives have a fitted effect of over 60% in size
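Multi-concentration screen (max 110 uM) measuring displacement of acetylated histone H3 peptide from BAZ2B by AlphaScreen, using 50 nM protein, 50 nM peptide and 10 ug/mL streptavidin donor plus Ni-chelate acceptor beads.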
PLK1 PBD block: qHTS for Inhibitors of PLK1-PDB (polo-like kinase 1 - polo-box domain): Primary Screen. hit rate 2.8% among 360,000. Potency, µM, for the others: max response, negative = inhibition, most hits filed as inhibitors. Plk1 PBD binding of FITC phosphopeptide, fluorescence polarization; note: potency is the fitted concentration of half-maximal effect; series mostly up to about 57 µM; % is set by controls: 0 for no effect and ±100 for the full control effect; nearly all actives have a fitted effect of over 65% in size
PI5P4K alpha inh: qHTS for Inhibitors of phosphatidylinositol 5-phosphate 4-kinase (PI5P4K). Phosphatidylinositol 5-phosphate 4-kinase type-2 alpha (Homo sapiens), P48426. PI5P4Kalpha enzyme, ADP-Glo luminescence, 60 min; active compounds read low. max response, %. hit rate 1.2% among 330,000. AID 652105, 2013; active = max response of -50% or lower; inconclusive = between -30% and -50%; inactive = -30% or higher; note: value at the top dose of about 77 µM; % is set by controls: 0 for no effect and ±100 for the full control effect
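Luminescence from ADP-Glo served as readout of PI5P4Kalpha activity in a qHTS format. Reaction: enzyme, substrate, compound, ATP at 5 microM final, 60 min at RT.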
KAT2A inh: qHTS Assay for Inhibitors of GCN5L2 | Histone acetyltransferase KAT2A (Homo sapiens), Q92830 | AID 504327, 2011 | hit rate 0.21% among 390,000 | Potency, µM (highest dose often 58.9 µM), for inactives: at the highest dose activity change, negative = inhibition, hits mostly inhibitors | GCN5L2 HAT assay, ThioGlo1 CoA-SH fluorescence; note: potency is the fitted concentration of half-maximal effect; % is set by controls: 0 for no effect and ±100 for the full control effect
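GCN5L2 (20nM final) in 50mM HEPES, 0.1mM EDTA pH 7.5, 0.01% Tween-20 was preincubated 15 min at room temperature with compound, then given ThioGlo1 (50uM), H3(1-25) peptide (75uM) and acetyl-CoA (70uM); CoA-thiol fluorescence (Ex340/Em540) was read at 0 and 20 min.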
Starred values were filed as active, the others as inactive; ? = inconclusive; / = no result shown; [ ] = remark or other dose. Unless noted, calls come from the whole dose curve; as a rule, active = well fitted curve in the direction sought with a large enough effect; inconclusive = small, poorly fitted or top-dose-only effect, or another doubt; inactive = no such curve, though single readings can be large; an effect the other way counts as inactive or inconclusive.

SMILES	JMJD2A Tudor inh	HP1b chromo inh	BAZ2B block	PLK1 PBD block	PI5P4K alpha inh	KAT2A inh
COc1ccc(CCNC(=O)C2c3ccccc3C(=O)N2Cc2ccccc2)cc1OC (centres undefined)	-2%	25%	5%	/	/	-2%
Cn1cc(Cl)c(C(=O)NNC(=S)NCc2ccco2)n1	-25%	-5%	9%	27µM*	-9	-3%
CCOC(=O)Cc1nnc(NC(=O)C(CC)Sc2nc(C)cc(=O)[nH]2)s1 (centres undefined)	?	-18%	3%	21µM*	-12	-6%
COc1ccc(Cl)cc1NC(=S)NCCc1c[nH]c2ccccc12	50µM*	-23%	40µM*	-1%	/	-11%
Cn1c(=O)[nH]c(=O)c2c1nc(SCCN1CCCCC1)n2Cc1ccccc1	-1%	48%	0%	-7%	4	0%
COc1ccc(Nc2ccc(S(=O)(=O)N3CCCCCC3)cc2[N+](=O)[O-])cc1	6.3µM*	25µM*	10µM*	-5%	-2	21%
Cc1cc(NC(=O)CN2CCN(c3ncccn3)CC2)no1	20µM*	?	56µM*	-3%	/	-4%
O=C1c2ccccc2-c2onc3c(N4CCN(CCO)CC4)cc(N4CCN(C(=O)c5ccco5)CC4)c1c23	25µM*	?	16µM*	37%	?	-9%
CCOC(=O)N1CCC(NC(=O)CS(=O)(=O)Cc2nc(-c3ccccc3C)oc2C)CC1	-22%	21%	5%	-2%	1	-2%
CC(NC(=O)CSc1nc(C2CC2)n(-c2ccccc2)n1)c1ccco1 (centres undefined)	-24%	12%	-34%	-5%	6	-4%
O=C(Cc1ccc2c(c1)OCCO2)c1c(O)cc(O)cc1O	?	8%	11%	-14%	/	-2%
Oc1ccc(/C=N/N(c2ccccc2)c2ccccc2)c(O)c1O	/	/	25µM*	/	/	-15%
COc1cc(-c2coc3cc(OC)c(OC)c(OC)c3c2=O)cc(OC)c1OC	/	/	/	/	/	15%
CCC1=NN2C(=N)/C(=C/c3c(C)nn(-c4ccccc4)c3Cl)C(=O)N=C2S1	-18%	16%	-6%	-17%	-25	-2%
CC(=O)C[C@@H](O)CC(=O)[C@@H]1OC(=O)CCCCC/C=C/Cc2ccccc21	-26%	26%	/	-12%	-6	-5%
CN(Cc1ccccc1)C(=O)c1cc2ccccc2o1	14%	42%	6%	-6%	/	-5%
CCOC(=O)c1ccccc1NC(=O)c1c2c(nc3ccccc13)C(=O)N(C1CCCCC1)C2	-7%	36%	-2%	/	/	-9%
COc1cc(C(=O)NC(=S)Nc2ccccc2N2CCOCC2)cc(OC)c1OC	?	-10%	40µM*	-4%	0	-12%
COc1cc(/C=C2/C(=O)NN(c3ccc(Cl)cc3)C2=O)cc(OC)c1O	50µM*	?	35µM*	11%	-3	1%
Cc1ccc(C)c(NC(=O)C2CCN(c3nn4c(=O)cc(C)nc4s3)CC2)c1	-5%	33%	3%	/	/	1%
COc1ccc(-n2c(=O)c3c4c(sc3n(CC(=O)Nc3cc(C)[nH]n3)c2=O)CCC4)c(OC)c1	89µM*	1%	/	-11%	-22	-3%
CCOc1ccc(CCNC(=O)c2c3c(nc4ccccc24)C(=O)N(C2CCCCC2)C3)cc1	-34%	11%	?	/	/	0%
Cc1cc(C(=O)NNC(=O)/C=C/c2ccco2)c(C)o1	45µM*	?	?	24µM*	?	-6%
Cc1noc(C)c1S(=O)(=O)N(C)C[C@H]1Oc2ccc(NS(=O)(=O)c3ccccc3)cc2C(=O)N([C@H](C)CO)C[C@@H]1C	-11%	33%	/	-10%	8	-17%
CN(C)c1ccsc1C(=O)NNS(=O)(=O)c1ccc(Cl)cc1	10%[57.1 µM]	55%	/	-18%	-4	/
SMILES	JMJD2A Tudor inh	HP1b chromo inh	BAZ2B block	PLK1 PBD block	PI5P4K alpha inh	KAT2A inh
NCC1CC2c3ccccc3C1c1ccccc12 (centres undefined)	-25%	56%	-1%	-12%	1	3%
COc1ccc(C/C(C)=N/NC(=O)c2cccnc2)cc1	32µM*	10%	?	7%	-1	26%
O=C(Nc1nc(NC(=O)c2ccco2)n(-c2ccccc2)n1)c1ccccc1	-9%	45%	45µM*	0%	/	0%
CCN(CC(=O)Nc1ccc(NC(C)=O)cc1)C(=O)c1cccc(Oc2ccccc2)c1	-19%	-2%	-1%	-2%	2	0%
Cc1ccc(Cl)cc1N1CCN(C(=O)c2ccc3c(c2)N(Cc2ccc(F)cc2)CCS3)CC1	-30%	12%	?	/	/	-6%
COc1cc(C2NC(C(=O)O)Cc3c2[nH]c2ccccc32)cc(OC)c1OC (centres undefined)	56µM*	-2%	79µM*	-7%	/	-3%
COC(=O)[C@@H]1C2CC3c4[nH]c5cc(OC)ccc5c4CCN3CC2C[C@H](OC(=O)c2cc(OC)c(OC)c(OC)c2)C1OC (some centres undefined)	/	/	/	/	/	-4%
CCOc1ccc(Cl)cc1CNc1nnnn1C	-14%	-12%	-3%	-29%	-9	-1%
Cc1cc(Br)ccc1-n1[nH]c(C)c(C=Nc2cccc3nsnc23)c1=O	-22%	-13%	?	27µM*	-27	0%
O=C(O)CCCCn1c(SCC(=O)Nc2ccccc2C(F)(F)F)nc2ccsc2c1=O	-6%	-7%	-5%	-3%	-99*	-3%
COc1cccc(NS(=O)(=O)c2csc(C(N)=O)c2)c1	-33%	21%	-1%	-9%	-1	-7%
CC(C)c1ccc(NC(=O)CNCC(c2ccccc2)N(C)C)cc1 (centres undefined)	45µM*	-14%	?	8%	-6	-7%
O=[N+]([O-])c1ccc(Cl)c(S(=O)(=O)Nc2cccc(S(=O)(=O)NC3=NCCC3)c2)c1	-23%	1%	/	?	-14	-10%
O=C(NCc1ccc(Cl)cc1)c1n[nH]c([N+](=O)[O-])c1Cl	?	13%	-5%	19µM*	-25	-8%
C/C=C/c1ccc(OCCn2cncn2)c(OC)c1	40µM*	?	50µM*	-2%	-3	5%
O=C1/C(=C/c2cccc(Br)c2)SC(=S)N1CCC(=O)N(CCO)c1ccccc1	32µM*	-24%	?	-2%	2	-19%
Cc1ccc(N(C)C(=O)Cn2nc(Cc3ccncc3)c3ccccc3c2=O)cc1C	-8%	46%	-12%	/	/	-1%
CC(=O)Nc1sc(N/N=C\c2ccco2)nc1-c1cccs1	?	14µM*	?	?	-4	-14%
Cc1oc(-c2ccccc2)nc1CS(=O)CC(=O)NC1CCCC1 (centres undefined)	-18%	24%	-1%	-29%	4	-4%
